Among all 5,500 compounds or so, about 2,000 (36%) were called active. Roughly 18% stayed inconclusive and do not appear here. Cut-off read from the data, not from the text of the source: active = normalized growth mostly below about 0.91 (no sharp cut-off); inconclusive = no clear call, values can overlap the other calls; inactive = mostly above about 0.92. The list shows a part of the results.
Assay: chemical genetic growth profiling, strain panel (AID 1159580);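 note: tested at 20 µM; growth read once vehicle control cultures reached saturation at 30 °C; 1 = growth at the plate median or of vehicle wells; lower values mean less growth of the strain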
Conditions: S. cerevisiae deletion strains, growth OD

Measured: normalized growth

FC(F)(F)c1cccc(N2CCNCC2)c1
inactive: locus YAL013W, strain DEP1, hits give low values 1 | locus YAL021C, strain ccr4, hits give low values 0.992 | locus YAL026C, strain drs2, hits give low values 1 | locus YAL030W, strain snc1, hits give low values 0.99 | locus YBL061C, strain skt5, hits give low values 0.992 | locus YBR009C, strain hhf1, hits give low values 0.978 | locus YBR021W, strain FUR4, hits give low values 0.991 | locus YBR023C, strain chs3, hits give low values 0.996 | locus YBR171W, strain sec66, hits give low values 1.01 | locus YBR229C, strain ROT2, hits give low values 1.01 | locus YBR231C, strain swc5, hits give low values 0.99 | locus YBR279W, strain paf1, hits give low values 1 | locus YCL011C, strain gbp2, hits give low values 0.999 | locus YCL016C, strain dcc1, hits give low values 0.991 | locus YCL029C, strain bik1, hits give low values 0.996 | locus YCL061C, strain MRC1, hits give low values 1 | locus YCL069W, strain vba3, hits give low values 1 | locus YCR088W, strain abp1, hits give low values 1.01 | locus YDL005C, strain med2, hits give low values 1 | locus YDL035C, strain GPR1, hits give low values 1 | locus YDL040C, strain nat1, hits give low values 0.988 | locus YDL074C, strain BRE1, hits give low values 0.994 | locus YDL101C, strain DUN1, hits give low values 1 | locus YDL134C, strain PPH21, hits give low values 1.01 | locus YDL185W, strain tfp1, hits give low values 0.994 | locus YDL192W, strain arf1, hits give low values 0.995 | locus YDR001C, strain nth1, hits give low values 1.01 | locus YDR069C, strain doa4, hits give low values 0.973 | locus YDR101C, strain arx1, hits give low values 0.994 | locus YDR137W, strain rgp1, hits give low values 1 | locus YDR159W, strain sac3, hits give low values 0.956 | locus YDR162C, strain NBP2, hits give low values 1.01 | locus YDR195W, strain ref2 0.928 | locus YDR297W, strain sur2, hits give low values 1 | locus YDR318W, strain mcm21, hits give low values 0.989 | locus YDR334W, strain swr1, hits give low values 1.01 | locus YDR335W, strain msn5, hits give low values 0.993 | locus YDR388W, hits give low values 0.977 | locus YDR392W, strain spt3, hits give low values 0.89 | locus YDR502C, strain sam2, hits give low values 0.98 | locus YEL003W, strain gim4, hits give low values 1.01 | locus YEL037C, strain rad23, hits give low values 1 | locus YEL061C, strain CIN8 (second series), hits give low values 1.01 | locus YEL061C, strain CIN8, hits give low values 1.01 | locus YER015W, strain faa2, hits give low values 0.994 | locus YER016W, strain bim1, hits give low values 0.995 | locus YER110C, hits give low values 0.976 | locus YER111C, strain swi4, hits give low values 0.999 | locus YER155C, strain BEM2 (second series), hits give low values 0.93 | locus YER155C, strain BEM2, hits give low values 1.01 | locus YER167W, strain BCK2, hits give low values 1 | locus YFR010W, strain ubp6, hits give low values 1.03 | locus YGL078C, strain dbp3, hits give low values 0.973 | locus YGL086W, strain mad1, hits give low values 0.983 | locus YGL167C, strain pmr1, hits give low values 0.981 | locus YGL173C, strain kem1, hits give low values 1.01 | locus YGL227W, strain vid30, hits give low values 1 | locus YGL240W, strain doc1, hits give low values 0.962 | locus YGL248W, strain PDE1, hits give low values 1.01 | locus YGL253W, strain hxk2, hits give low values 1.02 | locus YGR135W, strain pre9, hits give low values 0.953 | locus YGR229C, strain SMI1, hits give low values 0.987 | locus YGR252W, strain gcn5, hits give low values 0.932 | locus YHR013C, strain ard1, hits give low values 0.961 | locus YHR027C, strain rpn1, hits give low values 0.994 | locus YHR030C, strain SLT2, hits give low values 1.01 | locus YHR079C, strain IRE1 (second series), hits give low values 0.998 | locus YHR094C, strain hxt1, hits give low values 0.992 | locus YHR129C, strain ARP1, hits give low values 1.01 | locus YHR142W, strain chs7, hits give low values 1.02 | locus YHR200W, strain rpn10, hits give low values 0.987 | locus YIL066C, strain RNR3, hits give low values 1.02 | locus YIL073C, strain SPO22, hits give low values 1.08 | locus YIL125W, strain kgd1, hits give low values 0.974 | locus YIR030C, strain dcg1, hits give low values 1 | locus YJL092W, strain hpr5, hits give low values 1.01 | locus YJL095W, strain BCK1 (second series), hits give low values 0.995 | locus YJL095W, strain BCK1, hits give low values 1.02 | locus YJL115W, strain asf1, hits give low values 0.998 | locus YJL129C, strain trk1, hits give low values 1.03 | locus YJL134W, strain LCB3, hits give low values 1 | locus YJL154C, strain vps35, hits give low values 1 | locus YJL164C, strain tpk1, hits give low values 0.993 | locus YJL166W, strain qcr8, hits give low values 0.987 | locus YJL168C, strain set2, hits give low values 0.987 | locus YJL187C, strain SWE1 (second series), hits give low values 1.01
